NOMO-1 viab: NOMO-1 AML cell viability reduction, primary screen, STK33 inhibitor project, CellTiter-Glo luminescence | 37,000 tested, 7.5% active | inhibition, % (no concentration beside the values) | AID 2330, 2010 | NOMO-1 AML viability, 72 h; in the data active = inhibition above about 80%; inconclusive = no clear call, values can overlap the other calls
ROS inducer: ROS inducers in U2OS cancer cells, primary screen, cell-based, H2DCF-DA fluorescence; U2OS ROS induction; ROS induction (% of piperlongumine), % at 10 µM; 46,000 tested, 2% active; AID 624156, 2012; in the data active = ROS induction above about 79%, passing the limit was not always enough; inconclusive = no clear call, values can overlap the other calls;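 note: 0% = DMSO vehicle median and 100% = reference compound median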
PD-1 reverse act: activators reversing PD-1 mediated T-cell inhibition, primary screen, luminescence, primary human CD4 T cells, PD-L1 beads. CellTiter-Glo 96 h. activation, % (concentration not given with the values). 29,000 tested, under 10 active; call rule not given here;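 note: 0% = median vehicle wells and 100% = positive control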
The depositor's hits bear a star; ? = inconclusive; . = no result given. The full list was thinned out, with hits kept by preference.

SMILES	NOMO-1 viab	ROS inducer	PD-1 reverse act
COc1cc(CNCc2cccc(C(F)(F)F)c2)cc(OC)c1	.	-8	.
C[C@H](CO)N1C[C@H](C)[C@@H](CN(C)Cc2ccc(Oc3ccccc3)cc2)Oc2c(NS(=O)(=O)c3ccc(Cl)cc3)cccc2C1=O	104*	112*	-4
C[C@@H]1CN([C@H](C)CO)C(=O)c2cc(NC(=O)CCC(F)(F)F)ccc2O[C@H]1CN(C)Cc1ccc(Oc2ccccc2)cc1	85*	22	.
CC1CCc2c(sc3ncnc(SCCOc4ccccc4)c23)C1 (centres undefined)	-13	-2	4
CSc1ccc(-c2cccs2)nn1	.	-12	.
CCOC(=O)CSc1nnc2c(n1)[nH]c1ccccc12	111*	.	.
CCNC(=O)c1cccc(OC)c1	.	-7	.
CC1CCC(NC(=O)Cn2ncc3c4ccccc4n(Cc4ccccc4)c3c2=O)CC1 (centres undefined)	.	9	.
CCN(CC)c1ccc(/C=C/C#N)cc1	.	-1	.
O=c1ccc2ccc(Oc3nc(-c4cccnc4)nc4ccccc34)cc2o1	.	9	.
CCc1ccc2nc(N3CCC(C(=O)NCC4COc5ccccc5O4)CC3)sc2c1 (centres undefined)	.	-17	.
C[C@@H]1CN([C@H](C)CO)C(=O)c2cc(NS(=O)(=O)c3ccc(F)cc3)ccc2O[C@H]1CN(C)Cc1ccc(Oc2ccccc2)cc1	114*	45	.
C[C@@H]1CCCCO[C@H](CN(C)Cc2ccc(C(F)(F)F)cc2)[C@@H](C)CN([C@H](C)CO)C(=O)c2cc(NS(=O)(=O)c3ccc(F)cc3)ccc2O1	100*	25	.
NC(=O)CSc1nc(-c2ccccc2)nc2sc3c(c12)CCCC3	18	.	.
Cc1ccc(Nc2cc(C(=O)N3CCCC3)c3ccccc3n2)cc1C	.	-2	.
N#Cc1ccc(N2C(=O)c3ccccc3C2=O)cc1	.	-3	.
CCCNC(=O)Cn1ncn2c(cc3sc(CC)cc32)c1=O	.	6	.
CC(=O)O[C@@H]1C=C[C@@]2(C)C(C[C@@H](OC(C)=O)[C@@]3(C)C4=CC(=O)O[C@@H](c5ccoc5)[C@]4(C)CCC23)C1(C)C (some centres undefined)	106*	12	.
O=C(/C=C/c1ccc(Cl)cc1)Nc1cccc(Cl)c1	120*	36	-1
C[C@@H]1CN([C@H](C)CO)C(=O)c2cccc(NC(=O)c3ccncc3)c2O[C@H]1CN(C)Cc1ccc(Oc2ccccc2)cc1	91*	48	-4
C[C@@H]1CN([C@H](C)CO)C(=O)Cc2cc(NC(=O)Nc3ccc(F)cc3)ccc2O[C@@H]1CN(C)Cc1ccc(-c2ccccc2)cc1	50	9	-4
Oc1ccc2ccccc2c1/C=N/N1CCN(Cc2ccccc2)CC1	.	0	.
CC(=O)N1CCc2cc(NC(=S)NCc3cccs3)ccc21	8	5	0
COc1ccc(CCNC(=O)c2ccc3c(c2)NC(=O)/C(=C\c2ccc(C)cc2)S3)cc1OC	.	1	.
CC1=C(C#N)C(C(F)(F)F)(C(F)(F)F)N=C(C2CCCCC2)N1	141*	6	-2
SMILES	NOMO-1 viab	ROS inducer	PD-1 reverse act
O=C(/C=C/c1ccccc1)c1ccc(O)cc1	105*	53	.
CCc1ccc(C(Nc2ccccn2)c2cc(Cl)c3cccnc3c2O)cc1 (centres undefined)	123*	28	-13
O=C(c1cccc2ccccc12)N(C1CCCC1)C1CCCC1	.	10	.
Cc1ccc(C)c(NC(=S)NC2CC(C)CC(C)(C)C2)c1 (centres undefined)	.	68	.
O=C(c1ccco1)N(Cc1ccco1)c1ccc(O)cc1	-3	-5	0
Cc1ccccc1C(=O)OCC1CCCN2CCCCC12 (centres undefined)	.	-4	.
COc1ccc(S(=O)(=O)Nc2ccc3c(c2)C(=O)N([C@H](C)CO)C[C@H](C)[C@@H](CN(C)Cc2ccc(C(=O)O)cc2)OCCCC[C@@H](C)O3)cc1	-7	14	.
Cn1c(C(=O)N2CCCC2)cc2c(=O)n3ccccc3nc21	.	-12	.
Cc1cc(C)cc(NC(=O)C(C)Oc2ccccc2)c1 (centres undefined)	.	-9	.
CCc1ccc(NC(=O)Cc2coc3ccc(C(C)C)cc23)cc1	.	12	.
COC(=O)C(C(C)C)N1C(=O)C2C3C=CC(C3)C2C1=O (centres undefined)	.	-5	.
NC(=O)C1CCN(C(=O)c2cccc(Cl)c2)CC1	.	-2	.
Cc1nc(N=C(N)N)nc2ccccc12	89*	21	0
Cc1ccc(S(=O)(=O)Nc2ccc3c(c2)C(=O)N([C@H](C)CO)C[C@H](C)[C@H](CN(C)CC2CC2)OCCCC[C@@H](C)O3)cc1	16	0	3
CCOc1ccc(NC(=O)CN2C(=O)C3(OCCCO3)c3ccccc32)cc1	.	-6	.
Cc1noc(C)c1NC(=O)Nc1ccc2c(c1)C(=O)N([C@@H](C)CO)C[C@H](C)[C@@H](CN(C)Cc1ccc(C(=O)Nc3ccccc3N)cc1)O2	-10	11	0
C=CCNS(=O)(=O)c1ccc(C)cc1	.	4	.
O=C(c1ccc(Br)cc1)N1Cc2ccccc2NC1=S	125*	-8	0
C[C@@H]1CN([C@@H](C)CO)C(=O)c2cc(NC(=O)Cc3ccccc3)ccc2O[C@H]1CN(C)C(=O)Nc1ccc(C(F)(F)F)cc1	28	9	-1
CCCCN1C(=O)/C(=C2/Sc3ccc(OC)cc3N2C)SC1=S	29	9	0
C[C@@H]1CN([C@@H](C)CO)C(=O)c2cccc(NC(=O)Nc3ccc4c(c3)OCO4)c2O[C@H]1CN(C)Cc1ccc(Oc2ccccc2)cc1	95*	41	0
Fc1cccc(CSc2nc3ccccc3c3nc4ccccc4n23)c1	.	1	.
COc1ccc2c(c1)OCC(Cc1ccc(OC)c(OC(C)=O)c1)C2=O (centres undefined)	108*	20	.
Cc1ccc2c(c1)c(-c1ccccc1)c(-c1ccccc1)n2CC(O)Cn1c(C)cc(C)nc1=O (centres undefined)	.	-5	.
Cc1ccc(C(Nc2ccccn2)c2ccc3ccc(C)nc3c2O)cc1 (centres undefined)	132*	17	-16
C[C@@H]1CN([C@@H](C)CO)C(=O)c2cc(NS(=O)(=O)c3ccc(F)cc3)ccc2O[C@@H]1CN(C)Cc1ccc(C(=O)Nc2ccccc2N)cc1	110*	49	-1

Screening results deposited in PubChem BioAssay by Broad Institute.
